Experimental data taken from PubChem BioAssay (NCATS).
Inconclusive results are not listed. Active and inactive are the calls of the source. Calls come from the whole dose curve; as a rule, active = well fitted cell-killing curve with a large enough effect; inconclusive = small, poorly fitted or top-dose-only effect, or effect the other way; inactive = no such curve, though single readings can be large or run the other way.

Assay: Viability qHTS for spleen associated tyrosine kinase inhibitor (SYKi) drug resistant MV4-11 cells (AID 1963824); note: nearly all actives have a fitted effect of over 35% in size
From the text: Department of Medicine, Hematology/Oncology
University Hospital Frankfurt, Germany.
Trials have shown promising clinical activity of the selective SYK inhibitor entospletinib in patients with high expressing HOXA9/MEIS1 acute leukemias. As the development of resistance mechanisms is a common problem in the use of targeted drugs, we performed a chemical library screen to identify drug sensitivities in SYK inhibitor resistant AML cells. […] Glucocorticoids are potent immunosuppressants which work in part by inhibiting the transcription of cytokine genes.
Described herein is a viability screen to look for activity in the SYK inhibitor drug resistant cell line against four NCATS compound libraries (MIPE 5.0, NPC, NPACT, and Kinase) totaling 11372 compounds. Active hits were reacquired for confirmation and further secondary assay testing.
SEQUENCE No. (e.g., 1, 2, 3, etc.); […] (e.g., Cells, Incubation, Reagent, etc.); VALUE; DESCRIPTION.
1; Media; 2uL; white, solid-bottom Corning assay plate.
2; Compounds; 23nL; Echo acoustic dispenser.
3; Cell; 5uL; 500 cells per well.
4: Incubation; 72hr; 37 C, 5% CO2, 95% humidity.
5; Reagent; 3uL; CellTiter-Glo reagent (Promega).
6; Incubation; 10min; room temperature.
7; Detection; Luminescence; ViewLux plate reader (PerkinElmer).
NOTES (numbers refer to Sequence numbers above
1. Quantitative high-throughput screening (qHTS) of small molecule compounds was conducted on drug resistant SYKi MV4-11 cell line.
2. Twenty-three nanoliter of small molecule compounds were added to each assay plates using the Echo acoustic dispenser (Beckman Coulter).
3. Cells were seeded into the assay plates at a final density of 500 cells in 5uL of media per well using the Multidrop Combi dispenser.
4. Plates were covered with stainless steel gasketed lids and incubated for 72 hours at standard cell culture conditions.
5. Viability was assessed by adding 3uL of CellTiter-Glo detection reagent (Promega).
6. Plates were covered with gasket lids and incubated for 10 minutes at room temperature.
7. Luminescence was measured on a ViewLux plate reader (PerkinElmer).
Potency is the fitted concentration of half-maximal effect.

With `Nc1ccn(CC(CO)OCP(=O)(O)O)c(=O)n1` (stereo not drawn) the Potency was “inactive”.

In the case of `COC(=O)[C@]12CCC(C)(C)C[C@H]1[C@H]1C(=O)C=C3[C@@]4(C)C=C(C#N)C(=O)C(C)(C)[C@@H]4CC[C@@]3(C)[C@]1(C)CC2`, the Potency was 2630 nM (active).

For `CC1(C)CC[C@]2(NC(=O)C(C)(F)F)CC[C@]3(C)[C@H](C(=O)C=C4[C@@]5(C)C=C(C#N)C(=O)C(C)(C)[C@@H]5CC[C@]43C)[C@@H]2C1`, the Potency was 2630 nM (active).
